# Results reported in PubChem BioAssay.
# For part of these data: Results with a measured potency or affinity are listed apart. Calls of active or inactive are those of the source. Unless noted, the rule behind the calls is not given here.
# Experiments:
# [1] = HepG2 liver cancer cell viability effects, profiling panel, resazurin fluorescence, 24 h, PK04 Diversity Set (AID 1172); conditions: higher = more signal
# [2] = basal S. cerevisiae growth modulation, no modifier, primary screen, OD600, strain BY4716, 24 h, basal condition (AID 1173); conditions: OD600, 24 h, higher = more signal, called active from +8 up or from −8 down
# [3] = MM1S myeloma cell viability, profiling panel, resazurin fluorescence, basal, 24 h, PK04 Diversity Set (AID 1174); conditions: higher = more signal, called active from +8 up or from −8 down;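 note: MM1S multiple myeloma cell line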
# [4] = biological target: Dihydroorotate dehydrogenase (quinone), mitochondrial (Plasmodium falciparum (isolate 3D7)) (UniProt Q08210); assay: PfDHODH enzyme inhibitors, primary screen, biochemical, C-terminal His tag, absorbance 600 nm (AID 1175); conditions: DCIP absorbance 600 nm, higher = more signal, called active from +8 up or from −8 down;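 note: recombinant parasite enzyme with a five histidine tag at its C terminus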
# Chain of Dihydroorotate dehydrogenase (quinone), mitochondrial (Plasmodium falciparum (isolate 3D7)) (Q08210 whole entry, looked up): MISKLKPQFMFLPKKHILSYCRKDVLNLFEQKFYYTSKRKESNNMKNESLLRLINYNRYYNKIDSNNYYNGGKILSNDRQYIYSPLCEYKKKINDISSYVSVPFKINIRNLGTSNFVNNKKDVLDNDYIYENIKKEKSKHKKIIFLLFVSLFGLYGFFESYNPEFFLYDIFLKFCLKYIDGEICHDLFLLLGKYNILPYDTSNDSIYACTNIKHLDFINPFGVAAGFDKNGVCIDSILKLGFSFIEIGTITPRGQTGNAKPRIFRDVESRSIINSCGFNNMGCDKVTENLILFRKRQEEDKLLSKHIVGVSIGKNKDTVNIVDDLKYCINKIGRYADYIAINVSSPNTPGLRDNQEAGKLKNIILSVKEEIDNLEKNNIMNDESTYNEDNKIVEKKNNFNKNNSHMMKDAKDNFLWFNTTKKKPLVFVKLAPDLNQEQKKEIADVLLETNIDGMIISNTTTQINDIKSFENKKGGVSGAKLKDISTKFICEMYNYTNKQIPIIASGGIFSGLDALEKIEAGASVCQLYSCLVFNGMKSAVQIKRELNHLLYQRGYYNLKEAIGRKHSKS
# [5] = P. aeruginosa biofilm formation inhibitors, primary screen, strain PAO1, LB-PBS medium, absorbance 600 nm (AID 1176); conditions: P. aeruginosa PAO1 growth/biofilm, A600, 12 h; higher = more signal
# [6] = S. cerevisiae RM11-1a growth modifiers, primary screen, strain RM11-1a, OD600, basal, 24 h (AID 1177); conditions: OD600, 24 h, higher = more signal, called active from +8 up or from −8 down;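 note: cultures grown under basal conditions with no added stressor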
# [7] = E. coli acrAB mutant growth effects, primary screen, E. coli filamentation inducers, strain DRC39, OD650, 24 h (AID 1178); conditions: higher = more signal, called active from +8 up or from −8 down;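 note: growth measured as culture turbidity by optical density at 650 nm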
# [8] = E. coli acrAB mutant growth effects, primary screen, E. coli filamentation inducers, strain DRC39, OD650, 48 h (AID 1179);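 note: screen aims at cell division blockers that make cells filament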; conditions: E. coli DRC39 delta-acrAB growth, higher = more signal, called active from +8 up or from −8 down
# [9] = RPMI8226 myeloma cell viability, profiling panel, resazurin fluorescence, basal, 24 h, PK04 Diversity Set (AID 1180); conditions: higher = more signal;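 note: RPMI8826 multiple myeloma cell line at 5000 cells per well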
# [10] = biological target: E3 ubiquitin-protein ligase XIAP (Homo sapiens) (UniProt P98170); assay: XIAP binders, primary screen, biophysical, small-molecule microarray, fluorescence 635 nm (AID 1181); conditions: small-molecule microarray binding, higher = more signal;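 note: score merges 667 nm emission and signal to noise over triplicate slides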
# Chain of E3 ubiquitin-protein ligase XIAP (Homo sapiens) (P98170 whole entry, looked up): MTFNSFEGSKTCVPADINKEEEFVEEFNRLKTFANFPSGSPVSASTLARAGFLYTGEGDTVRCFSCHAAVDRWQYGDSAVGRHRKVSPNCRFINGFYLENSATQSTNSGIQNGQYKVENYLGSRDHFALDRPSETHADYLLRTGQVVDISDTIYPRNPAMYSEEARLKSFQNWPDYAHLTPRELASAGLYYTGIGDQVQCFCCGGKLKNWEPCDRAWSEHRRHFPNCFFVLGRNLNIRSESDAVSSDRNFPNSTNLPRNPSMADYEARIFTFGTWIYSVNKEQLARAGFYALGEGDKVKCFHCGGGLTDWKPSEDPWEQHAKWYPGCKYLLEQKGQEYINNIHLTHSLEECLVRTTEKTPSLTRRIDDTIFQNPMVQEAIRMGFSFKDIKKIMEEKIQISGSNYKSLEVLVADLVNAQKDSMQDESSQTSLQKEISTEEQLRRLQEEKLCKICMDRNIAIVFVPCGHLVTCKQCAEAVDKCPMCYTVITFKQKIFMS
# [11] = tested on: XIP peptide (Xip251-270) binding; assay: small-molecule binders of XIP peptide, primary screen, biochemical, small-molecule microarray, fluorescence 635/667 nm, 0.1 µg/mL protein (AID 1182); conditions: fluorescent protein binding, 635 nm, higher = more signal, called active from +8 up or from −8 down
# XIP peptide (Xip251-270) = assay: small-molecule binders of XIP peptide, primary screen, biochemical, small-molecule microarray, fluorescence 635/667 nm, 0.5 µg/mL protein (AID 1183); conditions: small-molecule microarray binding, fluorescence 635 nm; higher = more signal
# [12] = Plasmodium falciparum growth inhibition, primary screen, strain 3D7, DAPI fluorescence, 100 nL (AID 1184);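 note: parasites grown inside human red blood cells in medium with human serum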; conditions: P. falciparum 3D7 growth, 3 d, higher = more signal
# [13] = biological target: Homeobox protein Hox-A13 (Mus musculus) (UniProt Q62424); assay: inhibitors of HoxA13-DNA binding, primary screen, biochemical, fluorescence polarization, labeled oligonucleotide (AID 1185); conditions: 15 min, higher = more signal, called active from +8 up or from −8 down
# Chain of Homeobox protein Hox-A13 (Mus musculus) (Q62424 whole entry, looked up): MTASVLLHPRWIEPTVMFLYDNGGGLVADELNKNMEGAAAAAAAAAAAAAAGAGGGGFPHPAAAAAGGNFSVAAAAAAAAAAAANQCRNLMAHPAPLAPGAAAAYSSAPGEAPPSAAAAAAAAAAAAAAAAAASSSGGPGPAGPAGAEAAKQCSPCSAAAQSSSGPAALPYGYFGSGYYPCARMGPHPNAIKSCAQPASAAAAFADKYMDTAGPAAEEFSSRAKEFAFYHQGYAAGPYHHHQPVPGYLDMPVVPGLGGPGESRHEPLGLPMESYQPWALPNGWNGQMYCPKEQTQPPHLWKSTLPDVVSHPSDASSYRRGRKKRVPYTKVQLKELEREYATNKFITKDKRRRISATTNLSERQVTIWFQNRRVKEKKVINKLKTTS
# [14] = inhibitors of hydroxyurea-induced Chk1 phosphorylation, primary screen, imaging, HeLa, phospho-Chk1 antibody, percent positive cells (AID 1186); conditions: hydroxyurea-induced phospho-Chk1 immunofluorescence imaging, higher = more signal
# [15] = inhibitors of hydroxyurea-induced Chk1 phosphorylation, primary screen, imaging, HeLa, phospho-Chk1 nuclear intensity (AID 1187); conditions: hydroxyurea-induced phospho-Chk1 immunofluorescence imaging, higher = more signal
# [16] = inducers of Cryptococcus neoformans cell lysis, dose response, AK release luminescence, cherry-picks (AID 687000;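 active = fitted dose curve reaches 40% lysis signal rise at or below the highest valid concentration tested for that sample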;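 note: luminescent detection of adenylate kinase leaking from lysed yeast; 0% = median neutral control signal and 100% = double that signal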); conditions: C. neoformans lysis, adenylate kinase release luminescence, 4 h, 100% = twice the neutral-control signal; series mostly up to 15 µM
# [17] = HepG2 cell cytotoxicity, dose response, cytotoxicity control, cherry-picks, set 2 (AID 687002;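 active = a dose-response fit showing signal loss, with half-maximal concentration no higher than twice the top tested dose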); conditions: HepG2 viability, ATP luminescence (CellTiter-Glo), 48 h; series mostly up to 26 µM
# [18] = HeLa cell cytotoxicity, dose response, cytotoxicity control, ATP luminescence, cherry-pick samples (AID 687004;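 active = a fitted half-maximal concentration no higher than twice the top valid tested dose, with signal falling as cells die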;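 note: 0% = neutral control median and -100% = staurosporine 10 µM control median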); conditions: HeLa viability, ATP luminescence (CellTiter-Glo), 48 h; series mostly up to 26 µM
Compound,z-score [1],z-score [2],z-score [3],composite z-score [4],z-score [5],z-score [6],z-score [7],z-score [8],z-score [9],composite z-score [10],composite z-score [11],composite z-score (XIP peptide (Xip251-270)),z-score [12],z-score [13],z-score [14],z-score [15],outcome [16],outcome [17],outcome [18]
COc1cc2c(cc1OC)CN(C(=O)[C@H]1[C@@H]3C(=O)O[C@@H](c4ccccc4)[C@@H](c4ccccc4)N3[C@@H](c3ccccc3OCCO)[C@]13C(=O)Nc1ccc(C#CC4(O)CCCCCC4)cc13)CC2,0.714,0.0302 (inactive),-0.492 (inactive),0.682 (inactive),2.63 (inactive),2.15 (inactive),0.667 (inactive),1.61 (inactive),0.248,-0.12,1.62 (inactive),0.837,-2.14,1.74 (inactive),-0.0766 (inactive),0.196 (inactive),–,–,–
O=C1C2C=CC(C(O)Cc3ccccc3)N(Nc3ccc([N+](=O)[O-])cc3)C2C(=O)N1c1ccccc1 (centres undefined),-0.346,-0.168 (inactive),-0.824 (inactive),-0.75 (inactive),0.946 (inactive),-0.518 (inactive),-1.22 (inactive),0.0196 (inactive),-0.358,0.202,2.76 (inactive),-0.224,-0.463,-5.69 (inactive),0.433 (inactive),-0.541 (inactive),–,–,–
CO[C@@H]1COC(=O)[C@H](COCc2ccccc2)NC(=O)CC=C[C@@H](C)[C@H](OC)COC(=O)[C@H](COCc2ccccc2)NC(=O)CC=C[C@H]1C,0.784,-0.173 (inactive),1.28 (inactive),0.946 (inactive),–,0.371 (inactive),2.23 (inactive),-0.0924 (inactive),0.415,0.378,0.271 (inactive),-0.713,-0.989,0.421 (inactive),–,–,–,–,–
COC(=O)C(CC#Cc1ccc2c(c1)[C@]1(C(=O)N2)[C@H](C(=O)N2CCCCCCC2)[C@H]2C(=O)O[C@H](c3ccccc3)[C@H](c3ccccc3)N2[C@@H]1c1ccc(O)cc1)C(=O)OC,0.436,-0.636 (inactive),0.636 (inactive),-0.665 (inactive),0.473 (inactive),-0.016 (inactive),-0.177 (inactive),-0.312 (inactive),0.402,0.0512,0.431 (inactive),0.459,-1.39,1.11 (inactive),-0.197 (inactive),-0.109 (inactive),–,–,–
COc1cc(CO)cc(I)c1O[C@H]1C=C(C(=O)NCCO)C[C@@H](N(CC2CCCCC2)C(=O)c2cc3ccccc3oc2=O)[C@@H]1O,0.479,-0.514 (inactive),0.308 (inactive),-0.23 (inactive),0.343 (inactive),0.372 (inactive),0.663 (inactive),0.283 (inactive),0.393,-0.12,0.193 (inactive),0.24,1.04,-6.1 (inactive),0.113 (inactive),0.194 (inactive),inactive,inactive,inactive
C=C[C@H](OC)[C@@H](OC(=O)Nc1ccc(SC)cc1)c1ccc(O)c(F)c1,-0.0359,-2.99 (inactive),0.0545 (inactive),-2.05 (inactive),1.88 (inactive),-0.703 (inactive),0.543 (inactive),0.519 (inactive),0.035,-0.192,2.52 (inactive),0.719,0.188,-2.14 (inactive),-1.07 (inactive),-0.478 (inactive),–,–,–
O=C/C=C/c1ccc(/C=C/c2ccccc2)cc1,0.555,-16.4 (active),0.408 (inactive),-1.43 (inactive),0.668 (inactive),-1.01 (inactive),2.11 (inactive),1.56 (inactive),-3.21,-0.242,-0.837 (inactive),-0.443,3.9,0.0626 (inactive),0.144 (inactive),0.848 (inactive),–,–,–
COc1ccc(-c2cc3c(c(-c4ccccc4)n2)[Si](C(C)C)(C(C)C)O[C@H]3c2ccccc2)cn1,0.158,0.509 (inactive),0.117 (inactive),-0.349 (inactive),0.35 (inactive),-0.824 (inactive),0.0539 (inactive),-0.508 (inactive),0.184,0.113,0.64 (inactive),0.559,-2.91,-2.23 (inactive),-0.317 (inactive),-0.344 (inactive),–,–,–
O=C1OCC=C[C@H]2OC34C=CCN(Cc5ccccc5)C(=O)[C@H]3N(CCO)C(=O)[C@@H]4[C@@H]12 (some centres undefined),1.21,-0.999 (inactive),1.6 (inactive),-0.415 (inactive),0.317 (inactive),-0.77 (inactive),0.508 (inactive),0.186 (inactive),0.894,-0.16,-0.132 (inactive),0.666,0.438,-4.18 (inactive),0.373 (inactive),0.252 (inactive),–,–,–
